Bioassay records deposited in PubChem by National Center for Advancing Translational Sciences (NCATS).
Shown are actives, neighbours in structure and some others; about 8.9% of the full set was active somewhere.
D3 antag – antagonists of human D3 dopamine receptor. D3R cells, DiscoveRx beta-arrestin luminescence, antagonist mode; active compounds read low. max response, negative = inhibition, %. hit rate 2.5% among 360,000. AID 652054; in the data active = max response below about -50%; inconclusive = no clear call, values can overlap the other calls
Target sequence (P35462 whole entry, looked up): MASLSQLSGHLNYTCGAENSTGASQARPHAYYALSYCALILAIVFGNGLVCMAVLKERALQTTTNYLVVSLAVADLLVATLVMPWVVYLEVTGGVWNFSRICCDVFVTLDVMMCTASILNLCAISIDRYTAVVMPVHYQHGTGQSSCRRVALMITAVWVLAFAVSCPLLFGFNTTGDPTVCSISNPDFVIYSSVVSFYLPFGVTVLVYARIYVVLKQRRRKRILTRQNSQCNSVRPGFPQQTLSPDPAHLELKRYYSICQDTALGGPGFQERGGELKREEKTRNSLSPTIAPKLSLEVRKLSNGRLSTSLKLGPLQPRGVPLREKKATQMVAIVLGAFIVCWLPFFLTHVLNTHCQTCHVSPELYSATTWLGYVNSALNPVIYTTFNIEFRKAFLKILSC
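Cells plated overnight at 1500 cells/well, then exposed to library compounds with dopamine controls for 90 minutes at 37 degrees C. DiscoveRx reagent added for 30–60 minutes at room temperature; luminescence read, quantitative HTS format.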
SW480 rereplic – induces DNA re-replication in SW480 colon adenocarcinoma cells; hit rate 1.8% among 340,000; AID 624297; SW480 DNA re-replication, Hoechst DNA content imaging, 48 h; Potency, µM (highest dose often 46.1 µM), most hits filed as activators; note: nearly all actives have a fitted effect of over 55% in size
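Image-based DNA-content assay: after two days of treatment, nuclei were labelled with the DNA dye Hoechst and imaged, and hits were compounds raising the count of nuclei showing high fluorescence intensity.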
MCF10A rereplic – inducers of DNA re-replication in MCF 10A breast cells; MCF 10A DNA re-replication, Hoechst nuclear intensity, 48 h; Potency, µM (top dose mostly 46.1 µM), usual class: activators; hit rate 2.9% among 350,000; AID 624296; note: nearly all actives have a fitted effect of over 50% in size
DRD3 agonist – activates the human D3 dopamine receptor. P35462. D3R DiscoveRx beta-arrestin cells, luminescence, 90 min. max activation, %. hit rate 0.58% among 410,000. AID 652048; in the data active = max activation above about 30%
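Cells at 1500/well, incubated overnight, then treated with pinned compounds (dopamine as control) for 90 min at 37 degrees C. DiscoveRx reagent added for 30 - 60 minutes at room temperature; luminescence read.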
KB-3-1 tox – KB-3-1 parental cell cytotoxicity. KB-3-1 viability, CellTiter-Glo ATP luminescence, 72 h. Potency, µM (highest dose often 46.1 µM), hits mostly cytotoxic. hit rate 1.4% among 400,000; note: nearly all actives have a fitted effect of over 60% in size
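Multi-concentration cytotoxicity screen in KB-3-1 cells grown in DMEM lacking phenol red with 10% FBS. After 72 h at 37 °C with compound, ATP-dependent luminescence was recorded.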
KB-V1 cytotox – KB-V1 MDR subline cytotoxicity; Potency, µM (highest dose often 46.1 µM), actives largely listed as cytotoxic; AID 1347076; KB-V1 MDR cells viability, CellTiter-Glo, 72 h; hit rate 3.4% among 400,000; note: nearly all actives have a fitted effect of over 60% in size
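Luminescent ATP read-out (CellTiter-Glo, 10 min) measures survival of drug-selected KB-V1 MDR cells after 72 h, 37 degrees C compound exposure. Medium: phenol-red-free DMEM, 10% FBS. Values from fitted concentration-response curves.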
A number is an active result; i = inactive; ? = inconclusive; nt = no result shown; ! = not confirmed by another sample; [ ] = dose if it differs, or a comment. Unless noted, calls come from the whole dose curve; as a rule, active = well fitted curve in the direction sought with a large enough effect; inconclusive = small, poorly fitted or top-dose-only effect, or another doubt; inactive = no such curve, though single readings can be large; an effect the other way counts as inactive or inconclusive.

SMILES	D3 antag	SW480 rereplic	MCF10A rereplic	DRD3 agonist	KB-3-1 tox	KB-V1 cytotox
C[C@@H](C(=O)Nc1ccc2ccccc2c1)[C@H]1C[C@]1(C)[C@H](NP(=O)(c1ccccc1)c1ccccc1)c1ccccc1	nt	23.1µM	i	nt	nt	nt
CCCn1c(=O)c(C(=O)NCc2cccnc2)c(O)c2ccccc21	?	?	i	i	i	10.3µM
O=C(NCC(c1ccco1)N1CCN(c2ccccc2F)CC1)C(=O)NC1CCCCC1 (stereo not drawn)	i	i	i	54.2	i	i
CCOC(=O)c1sc(NNC(=O)c2ccc(F)cc2)nc1C	i	?	i	i	?	i
CCC(CO)Nc1ncnc2c1cnn2-c1ccc(C)cc1 (stereo not drawn)	nt	nt	nt	i	i	?
Cc1[nH]c2ccccc2c1C(=O)CSc1nc2ccccc2[nH]1	i	?	?	i	i	20.6µM
CN(Cc1ccccc1)C(=O)C(=O)Nc1ccc2nc3n(c(=O)c2c1)CCCCC3	nt	nt	nt	i	i	i
CCCCn1c(SCc2nc3ccccc3s2)nc2ccccc2c1=O	i	i	?	i	23µM	?
COCCCNC(=O)CSc1nc2cc3c(cc2c(=O)n1CCCCCC(=O)NCc1ccc(OC)cc1)OCO3	nt	nt	nt	i	nt	nt
CC(Sc1nc(N)c2c3c(sc2n1)CSC(C)(C)C3)C(=O)Nc1ccccc1 (stereo not drawn)	i	?	?	i	?	20.6µM
O=C(Nc1ccc(S(=O)(=O)N2CCCCC2)cc1)c1ccc(CN2CCOCC2)cc1	i	i	?	i	7.31µM	2.06µM
COc1cc(NC(=O)CC(C)S(=O)(=O)c2ccc3c(c2)CCN3C(C)=O)cc(OC)c1OC (stereo not drawn)	nt	nt	nt	i	i	?
CC(C)N1CCc2c(sc(NC(=O)Cc3ccccc3)c2C(N)=O)C1	?	i	i	i	i	i
COc1ccc([C@H]2CC(=O)C=C(c3cccc(CO)c3)C2)cc1OC	i	i	i	i	i	i
O=C(NCCCCCCNC(=O)c1ccc(Br)s1)c1ccc(Br)s1	?	i	i	i	?	3.3µM
Cc1ccc(NC(=O)C(OC(=O)c2ccc(F)cc2)c2ccccc2)cc1Cl (stereo not drawn)	i	i	i	i	i	i
CCSc1nnc(NC(=O)c2cccnc2Cl)s1	i	i	i	i	i	i
O=[N+]([O-])c1ccc(/C=N\O)o1	nt	nt	nt	i	nt	nt
Cc1nn2c(NCCN3CCOCC3)c3c(nc2c1-c1ccccc1)CCCC3	i	i	?	i	i	?
COc1cc(/C=N/NC(=O)NC23CC4CC(CC(C4)C2)C3)ccc1OCC(N)=O	i	i	i	i	i	i
O=C(CS(=O)c1ccc(C(F)(F)F)cc1[N+](=O)[O-])Oc1ccc(Cl)cc1 (stereo not drawn)	-97	?	13µM	i	?	i
COc1ccc(C2(OC)Oc3cc(OC)ccc3C(=O)C2(O)OC)cc1 (stereo not drawn)	i	i	?	i	?	2.9µM
CCCCNC(=O)c1onc(CSc2ccc(F)cc2)c1C(=O)NCCCC	i	i	i	i	i	i
Cc1ccc(C(=O)c2c3ccc(N)cc3nn2CCC(N)=O)cc1	-73	i[9.22 µM]	i	i	i	i
CCCNc1ccc(C(=O)OCC)cc1[N+](=O)[O-]	i	i	i	i	16.4µM	13µM
SMILES	D3 antag	SW480 rereplic	MCF10A rereplic	DRD3 agonist	KB-3-1 tox	KB-V1 cytotox
Cc1cc(-c2ccccc2)nc(Nc2nc3c(C)cccc3c(=O)[nH]2)n1	i	i	9.2µM	i	i	i
CC(C)=CCc1cc([C@@H]2COc3c(ccc4c3C=CC(C)(C)O4)C2)c(O)cc1O	i	i	5.2µM	i	i	i
Cc1cc(C)c(OCC(=O)N(Cc2cccc(F)c2)Cc2ccco2)c(C)c1	nt	nt	nt	i	nt	nt
CC1=C(/C=C/C(C)=C/C=C/C(C)=C/C(=O)Nc2ccc(O)cc2)C(C)(C)CCC1	i	?	i	69!	?	?
COCCCn1c2nc3ccccc3nc2c2c(=O)n(-c3ccccc3OC)cnc21	i	i	i	i	i	i
O=C(CCCOc1ccc(Cl)cc1Cl)N1CCc2ccccc2C1	i	2.6µM	3.3µM	i	i	?
COC(=O)C1=C(C)NC(=O)C1(NC(=O)c1ccc(Cl)cc1)C(F)(F)F (stereo not drawn)	nt	nt	nt	i	i	i
COc1ccc(N2CCN(C(=O)c3ccc(OCc4c(C)noc4C)c(OC)c3)CC2)cc1	i	i	i	i	i	12µM
CC1CCCCN1S(=O)(=O)c1ccc(C(=O)Nc2ccccc2-c2nc3ccccc3[nH]2)cc1 (stereo not drawn)	i	i	i	i	?	23µM
Cc1nc(N2CCC(C)CC2)c2oc3ccccc3c2n1	i	i[9.22 µM]	?	i	?	21µM
COc1ccc(NC(=O)OCCn2c([N+](=O)[O-])cnc2C)cc1	i	i	?	i	?	i
CC(C)(C)NC(=O)C(c1ccco1)N(C(=O)Cn1nnc(-c2ccc(F)cc2)n1)c1ccccc1F (stereo not drawn)	i	?	i	i	i	18µM
CN1CCOCCOc2ccccc2OCCOCC1	i	i	i	i	i	i
COc1ccccc1C(=O)Nc1nnc(CCc2ccccc2)s1	i	6.51µM	?	i	11.6µM	?
CC(=O)Nc1ccc(NC(=O)COC(=O)c2ccccc2OCc2cccc(Br)c2)cc1	nt	nt	nt	nt	i	i
Cc1ccc2oc(/N=C(\N)NC(=O)C3CC3)nc2c1	i	9.2µM	?	i	?	5.17µM
CCn1c(SCc2ccccc2)nnc1-c1nonc1NC(C)=O	nt	nt	nt	i	i	i
COc1ccccc1CN1CCN(C(CC(C)C)c2nnnn2Cc2cccs2)CC1 (stereo not drawn)	-62.8	i	i	i	i	i
CCOc1ccc(NC(=O)c2cc3ccccc3cc2OC)cc1	i	?	?	i	?	?
COc1cc(NC(=O)N(Cc2ccco2)C2CCN(C(C)=O)CC2)cc(OC)c1OC	nt	nt	nt	i	i	i
CC1=Nc2ccccc2/C1=C/c1ccc(N(C)C)cc1	nt	nt	nt	nt	i	i
CC(C)(C)C(=O)N1CCN(S(=O)(=O)c2ccc3c(c2)OCCCO3)CC1	i	i	i	i	15µM	?
Cc1ccc(C(=O)NCCN2CCC(n3c(=O)[nH]c4ccccc43)CC2)cc1C	-111	nt	nt	i	?	?
COc1ccc(NC(=O)CN(C)CC(=O)N(C)C2(C#N)CCC(C)CC2)cc1 (stereo not drawn)	-50	i	i	i	i	i
CCCC(=O)Nc1cc(C)c2c(=O)oc3ccccc3c2n1	i	i	i	i	i	18.4µM
O=C(O)Cn1nc2c3c(cccc3c1=O)-c1ccccc1-2	i	i	i	i	i	i
CC(C)CCC[C@@H](C)[C@H]1CC[C@H]2[C@@H]3CC=C4C[C@@H](O)CC[C@]4(C)[C@H]3CC[C@]12C	nt	i	i	i	nt	nt
